Legend:
Experiment in all cases: DAPPL (digital affinity profiling via proximity ligation, sequencing); 10 mM Tris-HCl pH 7.5, 50 mM NaCl, 1 mM DTT, 4% glycerol, room temperature, 30 min; GST-TFs on glutathione beads, 16-mer random dsDNA library, 0.1% formaldehyde crosslink after washing; high values mean tight binding
Settings in all cases: protein: recombinant; tags: N-terminal GST; dsDNA, one strand shown
[1] = target: T1, FLI1 (Homo sapiens, UniProt Q01543 1-452)
T1 sequence: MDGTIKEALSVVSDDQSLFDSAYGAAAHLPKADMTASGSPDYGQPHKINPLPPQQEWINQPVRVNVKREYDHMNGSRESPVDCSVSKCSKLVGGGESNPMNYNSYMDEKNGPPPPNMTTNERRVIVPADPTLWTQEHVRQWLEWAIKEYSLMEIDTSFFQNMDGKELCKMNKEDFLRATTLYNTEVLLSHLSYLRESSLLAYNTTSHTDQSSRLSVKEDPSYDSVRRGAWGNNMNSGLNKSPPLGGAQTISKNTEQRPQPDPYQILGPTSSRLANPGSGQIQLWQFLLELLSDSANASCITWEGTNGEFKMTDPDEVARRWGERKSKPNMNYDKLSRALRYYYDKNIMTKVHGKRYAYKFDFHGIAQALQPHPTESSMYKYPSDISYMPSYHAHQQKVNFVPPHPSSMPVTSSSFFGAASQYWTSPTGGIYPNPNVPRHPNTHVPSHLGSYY
How it was run: (§1)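 Pools were built from human transcription factors expressed in yeast as GST fusions, captured on glutathione beads and DNA-barcoded, along with a tag-only sample. Incubation with 200 nmole of a 16-mer random double-stranded DNA library lasted 30 min at room temperature in Tris/NaCl/DTT/glycerol buffer, and was followed by washing, 0.1% formaldehyde crosslinking, proximity ligation, PCR amplification and Illumina NextSeq500 sequencing. Binding signal is the quotient of each hexamer's read frequency for a factor and its frequency for the tag-only sample.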

[2] = target: T2, ELK1 (Homo sapiens, UniProt P19419 1-428)
T2 sequence: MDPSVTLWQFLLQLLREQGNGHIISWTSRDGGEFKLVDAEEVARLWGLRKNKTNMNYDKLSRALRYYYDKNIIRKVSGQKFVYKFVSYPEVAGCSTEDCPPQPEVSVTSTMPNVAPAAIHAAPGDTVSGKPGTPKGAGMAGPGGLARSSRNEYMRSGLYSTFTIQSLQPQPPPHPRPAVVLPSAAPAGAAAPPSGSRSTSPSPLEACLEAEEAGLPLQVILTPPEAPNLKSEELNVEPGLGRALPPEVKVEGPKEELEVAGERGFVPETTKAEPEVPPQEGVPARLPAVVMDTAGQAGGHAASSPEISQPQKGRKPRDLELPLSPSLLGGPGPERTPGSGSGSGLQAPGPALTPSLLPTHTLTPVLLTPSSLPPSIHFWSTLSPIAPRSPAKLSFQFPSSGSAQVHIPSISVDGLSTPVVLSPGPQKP
How it was run: as §1

[3] = target: T3, GABPA (Homo sapiens, UniProt Q06546 1-454)
T3 sequence: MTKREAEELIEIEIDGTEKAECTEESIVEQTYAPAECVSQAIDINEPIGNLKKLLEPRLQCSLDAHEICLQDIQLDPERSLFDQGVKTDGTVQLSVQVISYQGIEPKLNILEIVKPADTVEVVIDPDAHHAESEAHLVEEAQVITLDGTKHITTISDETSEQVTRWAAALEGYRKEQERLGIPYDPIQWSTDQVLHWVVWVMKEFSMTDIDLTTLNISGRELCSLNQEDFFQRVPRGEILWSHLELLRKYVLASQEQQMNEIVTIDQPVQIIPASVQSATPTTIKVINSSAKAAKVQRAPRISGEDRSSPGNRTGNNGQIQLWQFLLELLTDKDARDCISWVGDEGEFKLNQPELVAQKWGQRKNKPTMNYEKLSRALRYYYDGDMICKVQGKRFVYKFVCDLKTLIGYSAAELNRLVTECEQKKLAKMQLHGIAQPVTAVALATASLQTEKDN
How it was run: as §1

[4] = target: T4, ERG (Homo sapiens, UniProt P11308 1-479)
T4 sequence: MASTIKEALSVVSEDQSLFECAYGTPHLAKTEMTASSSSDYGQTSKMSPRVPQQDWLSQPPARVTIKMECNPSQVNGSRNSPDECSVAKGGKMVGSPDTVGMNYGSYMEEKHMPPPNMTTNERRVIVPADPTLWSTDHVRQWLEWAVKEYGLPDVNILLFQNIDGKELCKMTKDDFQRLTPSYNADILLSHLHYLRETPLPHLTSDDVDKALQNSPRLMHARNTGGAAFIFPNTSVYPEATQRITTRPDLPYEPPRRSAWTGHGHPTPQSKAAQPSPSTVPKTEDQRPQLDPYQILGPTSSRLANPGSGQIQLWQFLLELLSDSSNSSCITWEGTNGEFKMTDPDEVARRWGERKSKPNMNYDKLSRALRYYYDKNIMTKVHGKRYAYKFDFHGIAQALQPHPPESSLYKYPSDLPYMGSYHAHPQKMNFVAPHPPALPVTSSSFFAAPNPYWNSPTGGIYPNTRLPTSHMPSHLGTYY
How it was run: as §1

[5] = target: ELF1 (Homo sapiens, UniProt P32519 1-619)
How it was run: as §1

[6] = target: T5, EHF (Homo sapiens, UniProt Q9NZC4 1-300)
T5 sequence: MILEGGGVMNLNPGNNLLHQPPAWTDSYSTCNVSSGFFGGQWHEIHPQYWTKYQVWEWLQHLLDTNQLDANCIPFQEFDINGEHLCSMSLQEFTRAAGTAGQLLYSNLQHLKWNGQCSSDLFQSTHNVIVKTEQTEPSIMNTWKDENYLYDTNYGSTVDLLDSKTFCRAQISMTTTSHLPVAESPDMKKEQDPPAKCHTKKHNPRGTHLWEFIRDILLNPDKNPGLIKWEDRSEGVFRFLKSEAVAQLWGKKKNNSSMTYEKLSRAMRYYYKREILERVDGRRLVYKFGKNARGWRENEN
How it was run: as §1

[7] = target: SPI1 (Homo sapiens, UniProt P17947 1-270)
How it was run: as §1

[8] = target: SPIB (Homo sapiens, UniProt Q01892 1-262)
How it was run: as §1

[9] = target: T6, FEV (Homo sapiens, UniProt Q99581 1-238)
T6 sequence: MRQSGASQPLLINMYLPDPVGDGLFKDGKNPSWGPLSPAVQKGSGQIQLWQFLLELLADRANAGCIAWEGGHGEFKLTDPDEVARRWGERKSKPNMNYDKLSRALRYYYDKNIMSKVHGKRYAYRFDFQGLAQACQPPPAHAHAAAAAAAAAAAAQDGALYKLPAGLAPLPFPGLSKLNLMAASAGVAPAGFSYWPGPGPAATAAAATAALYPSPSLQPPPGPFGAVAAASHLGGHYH
How it was run: as §1

[10] = target: ETV5 (Homo sapiens, UniProt P41161 1-510)
How it was run: as §1

[11] = target: ELF4 (Homo sapiens, UniProt Q99607 1-663)
How it was run: as §1

[12] = target: T7, ETV2 (Homo sapiens, UniProt O00321 1-342)
T7 sequence: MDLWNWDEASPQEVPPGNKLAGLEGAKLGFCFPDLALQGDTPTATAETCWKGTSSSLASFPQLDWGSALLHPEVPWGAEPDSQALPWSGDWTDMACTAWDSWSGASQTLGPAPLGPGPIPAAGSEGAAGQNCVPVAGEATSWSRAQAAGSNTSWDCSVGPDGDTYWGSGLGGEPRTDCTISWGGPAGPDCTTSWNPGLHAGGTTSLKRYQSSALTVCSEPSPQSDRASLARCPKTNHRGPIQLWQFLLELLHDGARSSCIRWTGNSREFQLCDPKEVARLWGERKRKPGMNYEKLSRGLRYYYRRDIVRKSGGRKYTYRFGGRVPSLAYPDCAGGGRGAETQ
How it was run: as §1

[13] = target: T8, ELF3 (Homo sapiens, UniProt P78545 1-371)
T8 sequence: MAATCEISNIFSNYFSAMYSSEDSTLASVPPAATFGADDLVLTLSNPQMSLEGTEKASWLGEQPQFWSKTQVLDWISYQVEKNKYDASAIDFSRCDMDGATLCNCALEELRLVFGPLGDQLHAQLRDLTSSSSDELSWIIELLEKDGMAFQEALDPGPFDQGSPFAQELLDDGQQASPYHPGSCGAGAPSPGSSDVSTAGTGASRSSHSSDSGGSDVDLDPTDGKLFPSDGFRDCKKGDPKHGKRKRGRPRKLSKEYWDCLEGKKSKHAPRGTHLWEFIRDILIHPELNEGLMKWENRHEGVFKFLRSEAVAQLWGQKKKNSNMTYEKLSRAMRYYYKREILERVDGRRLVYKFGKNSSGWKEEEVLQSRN
How it was run: as §1

[14] = target: ETV1 (Homo sapiens, UniProt P50549 1-477)
How it was run: as §1

[15] = target: T9, ETV3L (Homo sapiens, UniProt Q6ZN32 1-361)
T9 sequence: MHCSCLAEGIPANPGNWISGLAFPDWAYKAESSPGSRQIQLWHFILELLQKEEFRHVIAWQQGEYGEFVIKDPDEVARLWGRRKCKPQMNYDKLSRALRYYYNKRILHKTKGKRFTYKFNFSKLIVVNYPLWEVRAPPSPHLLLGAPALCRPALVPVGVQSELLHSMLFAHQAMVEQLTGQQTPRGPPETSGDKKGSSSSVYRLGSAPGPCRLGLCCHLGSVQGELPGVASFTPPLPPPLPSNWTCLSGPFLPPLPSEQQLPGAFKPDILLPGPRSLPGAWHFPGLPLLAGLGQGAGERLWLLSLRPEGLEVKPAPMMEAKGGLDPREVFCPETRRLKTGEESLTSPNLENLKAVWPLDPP
How it was run: as §1

[16] = target: T10, ETS2 (Homo sapiens, UniProt P15036 1-469)
T10 sequence: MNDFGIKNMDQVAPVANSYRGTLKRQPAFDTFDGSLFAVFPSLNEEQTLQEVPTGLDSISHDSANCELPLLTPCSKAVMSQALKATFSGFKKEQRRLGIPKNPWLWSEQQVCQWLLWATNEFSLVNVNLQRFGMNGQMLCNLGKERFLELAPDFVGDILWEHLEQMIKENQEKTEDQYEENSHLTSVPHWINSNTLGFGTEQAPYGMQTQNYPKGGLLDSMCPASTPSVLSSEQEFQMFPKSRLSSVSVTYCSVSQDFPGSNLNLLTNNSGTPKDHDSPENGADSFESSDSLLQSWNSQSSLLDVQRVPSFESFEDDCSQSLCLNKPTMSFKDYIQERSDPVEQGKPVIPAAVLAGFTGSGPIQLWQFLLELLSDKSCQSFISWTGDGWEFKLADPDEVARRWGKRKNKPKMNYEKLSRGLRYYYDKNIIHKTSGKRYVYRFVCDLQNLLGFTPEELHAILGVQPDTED
How it was run: as §1

[17] = target: T11, ETV3 (Homo sapiens, UniProt P41162-2 1-143)
T11 sequence: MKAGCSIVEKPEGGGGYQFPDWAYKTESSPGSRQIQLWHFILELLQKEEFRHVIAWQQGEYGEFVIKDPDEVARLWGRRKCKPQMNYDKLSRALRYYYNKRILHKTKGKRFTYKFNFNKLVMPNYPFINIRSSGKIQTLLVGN
How it was run: as §1

[18] = target: ETV6 (Homo sapiens, UniProt P41212 1-452)
How it was run: as §1

Sequence of ELF4 (Q99607 whole entry): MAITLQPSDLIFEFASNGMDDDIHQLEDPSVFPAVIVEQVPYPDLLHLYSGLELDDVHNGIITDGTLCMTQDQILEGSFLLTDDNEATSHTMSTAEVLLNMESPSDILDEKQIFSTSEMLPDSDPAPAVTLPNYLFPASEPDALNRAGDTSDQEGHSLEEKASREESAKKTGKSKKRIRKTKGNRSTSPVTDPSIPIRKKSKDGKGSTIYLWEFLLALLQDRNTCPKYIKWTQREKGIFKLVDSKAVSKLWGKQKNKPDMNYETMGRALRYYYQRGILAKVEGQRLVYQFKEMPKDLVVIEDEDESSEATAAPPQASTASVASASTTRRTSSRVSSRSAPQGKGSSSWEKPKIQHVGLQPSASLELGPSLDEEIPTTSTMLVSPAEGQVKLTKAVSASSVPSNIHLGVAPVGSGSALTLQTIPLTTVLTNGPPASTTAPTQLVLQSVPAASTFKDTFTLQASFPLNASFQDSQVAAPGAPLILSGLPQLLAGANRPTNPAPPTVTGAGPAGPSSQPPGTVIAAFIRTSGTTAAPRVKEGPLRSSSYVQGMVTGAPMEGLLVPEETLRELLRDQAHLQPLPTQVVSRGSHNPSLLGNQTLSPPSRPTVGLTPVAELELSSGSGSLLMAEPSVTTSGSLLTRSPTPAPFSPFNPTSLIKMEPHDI
Sequence of ELF1 (P32519 whole entry): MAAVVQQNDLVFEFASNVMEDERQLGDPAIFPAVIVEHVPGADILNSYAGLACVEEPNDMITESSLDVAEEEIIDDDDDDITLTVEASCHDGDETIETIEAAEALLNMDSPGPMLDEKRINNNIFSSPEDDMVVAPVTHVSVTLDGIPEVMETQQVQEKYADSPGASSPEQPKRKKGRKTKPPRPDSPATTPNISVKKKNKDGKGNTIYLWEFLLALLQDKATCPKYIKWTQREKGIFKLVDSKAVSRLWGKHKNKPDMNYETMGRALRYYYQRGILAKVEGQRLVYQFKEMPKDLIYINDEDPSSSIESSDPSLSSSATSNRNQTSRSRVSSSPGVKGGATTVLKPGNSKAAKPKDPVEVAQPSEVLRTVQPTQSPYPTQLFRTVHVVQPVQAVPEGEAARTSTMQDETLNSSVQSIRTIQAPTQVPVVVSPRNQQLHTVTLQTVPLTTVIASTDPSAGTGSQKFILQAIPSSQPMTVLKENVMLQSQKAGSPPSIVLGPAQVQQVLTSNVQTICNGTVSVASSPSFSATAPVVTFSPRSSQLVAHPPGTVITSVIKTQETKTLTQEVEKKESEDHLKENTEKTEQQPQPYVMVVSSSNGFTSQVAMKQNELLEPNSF
Sequence of ETV5 (P41161 whole entry): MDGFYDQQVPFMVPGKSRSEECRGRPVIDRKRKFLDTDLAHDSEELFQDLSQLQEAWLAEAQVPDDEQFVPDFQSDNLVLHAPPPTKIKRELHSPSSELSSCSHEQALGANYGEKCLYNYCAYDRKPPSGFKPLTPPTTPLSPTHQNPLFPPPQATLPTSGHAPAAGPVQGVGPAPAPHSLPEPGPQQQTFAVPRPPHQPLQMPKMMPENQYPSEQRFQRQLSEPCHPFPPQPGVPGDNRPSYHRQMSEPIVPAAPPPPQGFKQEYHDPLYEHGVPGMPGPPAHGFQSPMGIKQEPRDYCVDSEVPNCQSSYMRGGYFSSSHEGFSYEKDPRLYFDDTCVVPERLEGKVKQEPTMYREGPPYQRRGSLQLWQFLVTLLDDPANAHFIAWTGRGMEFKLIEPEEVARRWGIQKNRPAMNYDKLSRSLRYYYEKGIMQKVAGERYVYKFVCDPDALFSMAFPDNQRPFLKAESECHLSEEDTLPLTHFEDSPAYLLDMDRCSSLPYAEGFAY
Sequence of ETV1 (P50549 whole entry): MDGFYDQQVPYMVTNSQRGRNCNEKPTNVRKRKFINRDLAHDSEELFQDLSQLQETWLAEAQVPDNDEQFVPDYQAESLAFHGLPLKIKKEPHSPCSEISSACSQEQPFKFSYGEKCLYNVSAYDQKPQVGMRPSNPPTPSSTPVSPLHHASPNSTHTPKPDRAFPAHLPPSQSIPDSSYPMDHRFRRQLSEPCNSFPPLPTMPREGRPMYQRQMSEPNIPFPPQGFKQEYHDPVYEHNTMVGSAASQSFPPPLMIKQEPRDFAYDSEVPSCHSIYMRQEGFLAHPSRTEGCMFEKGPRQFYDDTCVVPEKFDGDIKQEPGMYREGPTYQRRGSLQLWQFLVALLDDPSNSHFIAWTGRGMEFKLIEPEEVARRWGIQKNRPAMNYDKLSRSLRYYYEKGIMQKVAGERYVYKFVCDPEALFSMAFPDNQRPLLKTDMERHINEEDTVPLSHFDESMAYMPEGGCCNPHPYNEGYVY
Sequence of SPIB (Q01892 whole entry): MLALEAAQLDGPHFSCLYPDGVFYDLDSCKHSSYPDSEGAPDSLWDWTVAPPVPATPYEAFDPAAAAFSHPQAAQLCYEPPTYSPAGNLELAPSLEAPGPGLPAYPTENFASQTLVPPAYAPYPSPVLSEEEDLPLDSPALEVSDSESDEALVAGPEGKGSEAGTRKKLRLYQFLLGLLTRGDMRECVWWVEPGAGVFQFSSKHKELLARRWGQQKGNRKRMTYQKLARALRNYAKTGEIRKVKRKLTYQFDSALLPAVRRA
Sequence of ETV6 (P41212 whole entry): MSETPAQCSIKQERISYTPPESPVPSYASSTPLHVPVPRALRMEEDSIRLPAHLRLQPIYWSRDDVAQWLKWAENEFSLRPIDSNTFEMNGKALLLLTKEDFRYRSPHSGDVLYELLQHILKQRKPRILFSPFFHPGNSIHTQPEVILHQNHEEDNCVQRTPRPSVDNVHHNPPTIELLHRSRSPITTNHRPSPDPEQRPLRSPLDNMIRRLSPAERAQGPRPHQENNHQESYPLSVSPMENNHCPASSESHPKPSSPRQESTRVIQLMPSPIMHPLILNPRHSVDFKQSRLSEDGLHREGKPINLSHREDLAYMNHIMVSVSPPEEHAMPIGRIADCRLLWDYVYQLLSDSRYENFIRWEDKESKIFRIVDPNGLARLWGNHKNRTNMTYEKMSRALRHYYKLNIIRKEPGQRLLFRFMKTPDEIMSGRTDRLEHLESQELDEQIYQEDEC

CGGAAC was tested, and the binding signal [1] was 1.16 fold enrichment (6-mer frequency, TF over GST control), the binding signal [2] was 1.18 fold enrichment (6-mer frequency, TF over GST control) and the binding signal [3] was 1.05 fold enrichment (6-mer frequency, TF over GST control). The binding signal [4] was 1.22 fold enrichment (6-mer frequency, TF over GST control), the binding signal [5] was 1.04 fold enrichment (6-mer frequency, TF over GST control) and the binding signal [6] was 1.2 fold enrichment (6-mer frequency, TF over GST control). For the same sequence, the binding signal [7] was 1.29 fold enrichment (6-mer frequency, TF over GST control), the binding signal [8] was 1.29 fold enrichment (6-mer frequency, TF over GST control) and the binding signal [9] was 1.16 fold enrichment (6-mer frequency, TF over GST control). The binding signal [10] was 1.29 fold enrichment (6-mer frequency, TF over GST control), the binding signal [11] was 1.04 fold enrichment (6-mer frequency, TF over GST control) and the binding signal [12] was 1.14 fold enrichment (6-mer frequency, TF over GST control). The binding signal [13] was 1.11 fold enrichment (6-mer frequency, TF over GST control), the binding signal [14] was 1.23 fold enrichment (6-mer frequency, TF over GST control) and the binding signal [15] was 1.11 fold enrichment (6-mer frequency, TF over GST control). The binding signal [16] was 1.18 fold enrichment (6-mer frequency, TF over GST control), the binding signal [17] was 1.31 fold enrichment (6-mer frequency, TF over GST control) and the binding signal [18] was 1.12 fold enrichment (6-mer frequency, TF over GST control).

Source: PMC7862700, “An all-to-all approach to the identification of sequence-specific readers for epigenetic DNA modifications on cytosine”
